Among the data in ChEMBL document CHEMBL3433997, “St. Jude Leishmania screening dataset” (2016) are inhibition values, retold here.

What is called inhibition is the relative decrease from the control value, in per cent.

The target of the assay is Solute carrier family 2, facilitated glucose transporter member 1 (Homo sapiens) (UniProt P11166). The assay is described as follows: ST_JUDE_LEISH: Cytotoxicity at 2uM final concentration against transgenic Leishmania Mexicana promastigotes LmGLUT1 that are glucose transport deficient and complemented with the human glucose transporter GLUT1. Activity is measured by DNA content using SYBR green in vitro. Type of assay: functional.
Chain of Solute carrier family 2, facilitated glucose transporter member 1 (Homo sapiens) (P11166 whole entry): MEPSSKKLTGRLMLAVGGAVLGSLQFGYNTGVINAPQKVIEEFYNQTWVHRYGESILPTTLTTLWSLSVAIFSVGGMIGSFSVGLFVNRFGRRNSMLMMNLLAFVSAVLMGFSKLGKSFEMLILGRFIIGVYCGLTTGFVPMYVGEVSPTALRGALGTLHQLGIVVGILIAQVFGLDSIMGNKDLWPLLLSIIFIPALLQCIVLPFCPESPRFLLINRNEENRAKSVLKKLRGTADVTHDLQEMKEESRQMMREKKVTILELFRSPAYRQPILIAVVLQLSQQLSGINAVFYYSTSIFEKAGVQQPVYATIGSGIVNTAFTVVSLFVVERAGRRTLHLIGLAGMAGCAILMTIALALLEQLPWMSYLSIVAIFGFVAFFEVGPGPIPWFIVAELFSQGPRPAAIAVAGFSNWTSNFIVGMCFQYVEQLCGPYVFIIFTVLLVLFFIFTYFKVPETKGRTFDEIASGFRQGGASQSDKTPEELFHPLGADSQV
`CNC(=O)c1cnc(Nc2ccc3[nH]c(=O)[nH]c3c2)nc1Nc1cccc(OC(C)C)c1`: the inhibition was -0.17%.
The value for `Oc1ccc(CCNc2nc(NCCCOc3cc(CN4CCCCC4)ccc3F)nc(N3CCNCC3)n2)cc1` was 1.98%; that for `O=C(O)C[C@H](NC(=O)c1cc(-c2ccc3c(c2)OCO3)no1)C(=O)O.O=C(O)C[C@H](NC(=O)c1conc1-c1ccc2c(c1)OCO2)C(=O)O` was -1.58%.
For `Clc1ccc(C2CCN(CCCOc3ccc4c(c3)CCNCC4)CC2)cc1` the value was 56.8%; for `COC1CCC(C(=O)Nc2ccc(-c3cccc(-c4nc5cccc(C)c5[nH]4)c3)cc2)CC1` (configuration not stated), 6.31%.
In the case of `CN1CCN(CCCN(Cc2csc(-c3ccc(CNCc4ccccc4)cc3)n2)S(=O)(=O)c2ccccc2)CC1`, the inhibition came out at 12.2%.
Turning to `C=C[C@]1(C)C[C@@H](OC(=O)CNC[C@@H](O)CN2C[C@H](c3ccnc4ccc(OC)nc34)OC2=O)[C@@]2(C)[C@@H]3C(=O)CC[C@@]3(CC[C@@H]2C)[C@@H](C)[C@@H]1O`, the inhibition is 2.09%.
For the compound `Cc1cc(N2CCOCC2)nc(Nc2ccc(NC(=O)Nc3ccc(F)cc3)cc2)n1`, the inhibition was -0.56%.
For the compound `O=C(NCCN1CCCCC1)c1cc2cc(-c3ccccc3)ccc2n1S(=O)(=O)c1ccccc1`, the inhibition was found to be 71.9%.
Regarding `O=C1CN(C(=O)CCC2CCCC2)C(c2ccc(F)cc2)c2cc(F)ccc2N1` (configuration not stated), the inhibition stood at 5.81%.
For `Cn1cncc1CCN(Cc1ccc(-c2ccc(C(F)(F)F)cc2)cc1)C(=O)Cn1c(CCc2cccc(F)c2F)cc(=O)c2cccnc21`, the inhibition came to 1.83%.
Regarding `CC(C)CCN1CCC(Oc2cccc(NC(=O)c3ccc(C(F)(F)F)cc3)c2)CC1`, the inhibition came to 1.54%.
